IMPase inh: membrane-permeable compound that blocks inositol monophosphatase. inhibition (IP1 accumulation), % at 46.1 µM. 120,000 tested, under 10 active. P97697. CHO-M1 cells, IP1 accumulation, HTRF TR-FRET ratio; active means well fitted curve in the direction sought with a large enough effect in the signal ratio, not every such curve was filed as active; inconclusive means small, poorly fitted or top-dose-only effect, or a change in a side signal; inactive means no such curve, though single readings can be large or run the other way; the % refers to the signal ratio;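 further: cells stimulated with carbachol in lithium chloride buffer; plate controls were DMSO basal wells for no effect and reference inhibitor wells for full effect; higher means more IMPase inhibition seen as more IP1 and lower FRET ratio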
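Cellular IMPase inhibition is scored as a rise in cytosolic IP1, detected by competitive TR-FRET between d2-labelled IP1 and a europium anti-IP1 antibody. M1-expressing CHO cells were stimulated with carbachol for 30 min at 37C, with lithium (50 mM LiCl) present in the buffer.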
PNC assembly inh: perinucleolar compartment assembly inhibition. PC3M PTB-GFP, PNC prevalence imaging, 16 h; hits give low values. activity change (PNC), negative = inhibition, % at 10 µM. 3.1% of 140,000 active. AID 2417;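 active means readout at or below -70, meaning at least 70% loss of cells showing the perinucleolar compartment, a nuclear body marking cancer cells; inconclusive means readout between -30 and a set limit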;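 further: plate controls were DMSO wells for no effect and camptothecin positive control wells for full effect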
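Read-out is percentage of cells bearing a perinucleolar compartment, from automated 20x imaging of fixed, Hoechst-stained PC3M PTB-GFP cells. Cells were seeded 4 h, then exposed 16 h to compound (23 nl of library stock) in duplicate plates.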
IMPase Li inh: cell-permeable IMPase inhibitors with lithium potentiation. CHO-M1 cells, IP1 TR-FRET (IP-One), carbachol + lithium. Potency, µM (doses to about 59.4 µM), for the others: top-dose activity, negative = IMPase inhibition, actives largely listed as inhibitors. 0.35% of 210,000 active;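 further: IP1 builds up when IMPase is blocked and the TR-FRET signal falls; potency means the concentration at half of the fitted maximal effect; plate controls were basal vehicle for no effect and high inhibitor control for full effect; nearly all actives have a fitted effect of over 50% in size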
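CHO cells stably expressing M1 receptor (2000/well) were cultured 16–30 h, then exposed to compounds with a small lithium addition for 30 min at 37C. IP1 was measured by TR-FRET competition; AC50 from Hill fits.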
ALOX15B inhib: inhibitors of human 15-lipoxygenase 2 (ALOX15B). O15296. 0.56% of 110,000 active. AID 881. purified 15hLO-2, xylenol orange hydroperoxide absorbance. Potency, µM (top dose mostly 57.1 µM), for the others: at the highest dose activity change, negative = inhibition, usual class: inhibitors; further: potency means the concentration at half of the fitted maximal effect; nearly all actives have a fitted effect of over 60% in size
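Screening format was qHTS against 50 nM purified 15hLO-2 in Hepes pH 7.5 with detergent. Activity follows hydroperoxide formation from 45 uM arachidonic acid, measured as 573:405 nm absorbance ratio of the ferric-xylenol orange complex.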
12-hLO inh: 12-hLO (ALOX12) enzyme inhibition; purified 12-hLO, xylenol orange hydroperoxide absorbance; 0.12% of 150,000 active; AID 1452; Potency, µM (top dose mostly 57.1 µM), for inactives: at the top dose activity change, negative = inhibition, hits mostly inhibitors; further: potency means the concentration at half of the fitted maximal effect; nearly all actives have a fitted effect of over 55% in size
Target sequence (P18054 whole entry, looked up): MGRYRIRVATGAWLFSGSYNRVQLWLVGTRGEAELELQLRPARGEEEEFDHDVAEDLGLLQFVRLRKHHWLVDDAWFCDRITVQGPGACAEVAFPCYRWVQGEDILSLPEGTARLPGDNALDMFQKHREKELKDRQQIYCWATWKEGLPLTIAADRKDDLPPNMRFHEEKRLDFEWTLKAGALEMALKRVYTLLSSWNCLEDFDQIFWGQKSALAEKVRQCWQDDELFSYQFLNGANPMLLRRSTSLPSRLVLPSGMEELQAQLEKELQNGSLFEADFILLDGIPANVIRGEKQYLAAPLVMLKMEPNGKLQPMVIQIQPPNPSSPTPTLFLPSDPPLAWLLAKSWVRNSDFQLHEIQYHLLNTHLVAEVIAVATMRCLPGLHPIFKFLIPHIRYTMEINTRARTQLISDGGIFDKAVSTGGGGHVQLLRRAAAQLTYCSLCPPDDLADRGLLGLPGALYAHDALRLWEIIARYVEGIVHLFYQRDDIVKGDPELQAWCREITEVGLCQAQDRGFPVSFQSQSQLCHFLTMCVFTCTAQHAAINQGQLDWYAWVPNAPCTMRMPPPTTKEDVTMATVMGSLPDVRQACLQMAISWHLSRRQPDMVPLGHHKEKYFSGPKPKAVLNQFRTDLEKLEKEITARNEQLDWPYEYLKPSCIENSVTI
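Hydroperoxide output read as Fe(III)-xylenol orange absorbance, 573-to-405 nm ratio, after 30 min reaction with 40 uM arachidonic acid. Enzyme: 150 nM purified human 12hLO, 15 min compound preincubation; 25 mM Hepes pH 7.0, room temperature.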
Starred values were filed as active, the others as inactive; ? = inconclusive; · = not tested or not shown; ! = repeats disagree; [ ] = dose if it differs, or a comment. The full list was thinned out, with hits kept by preference. Unless noted, the call rests on the fitted dose curve; in most records, active means well fitted curve in the direction sought with a large enough effect; inconclusive means small, poorly fitted or top-dose-only effect, or another doubt; inactive means no such curve, though single readings can be large; an effect the other way counts as inactive or inconclusive. Unless noted, on the % scale 0 is the no-effect control and ±100 the full control effect.

SMILES | IMPase inh | PNC assembly inh | IMPase Li inh | ALOX15B inhib | 12-hLO inh
COC(=O)Cc1cc(=O)n(-c2nc3ccccc3[nH]2)[nH]1 | -16 | -100* | 6% | · | 1%
CCNc1ncc2nc(CCc3ccccc3)c(=O)n(C)c2n1 | · | · | 3% | 5% | -6%
CCC1CCc2nc3sc(C(=O)Nc4ccc(C)cc4)c(N)c3cc2C1 (stereo not given) | -5 | · | · | · | ·
COc1cc([C@@H]2c3cc4c(cc3[C@@H](OC3OC5COC(C)OC5C(O)C3O)[C@H]3COC(=O)[C@H]23)OCO4)cc(OC)c1O (stereo not given in full) | · | · | 1% | · | ·
C[C@@]12C(=O)OC(=O)[C@@]1(C)[C@H]1CC[C@@H]2O1 | 12 | · | · | 10% | 2%
O=C(c1csc2ccccc12)n1cccn1 | 1 | -87* | -12% | -5% | -2%
Cc1nc2ccccn2c1C(=O)NCc1cccnc1 | -8 | -85* | -5%[38.3 µM] | 6% | 0%
Cc1ccc(S(=O)(=O)N/N=C\c2cccnc2)cc1 | 0 | -88* | 10%[38.3 µM] | -11% | -3%
CC(Oc1ccc(F)cc1)C(=O)/C=C\N(C)C (stereo not given) | 4 | -88* | -8% | 0% | -2%
COc1ccc2c(c1OC)C(=O)OC2Nc1nc(-c2ccc(-c3ccccc3)cc2)cs1 (stereo not given) | · | -123* | -4% | · | -2%
Cc1cccc(CN2CCN(CC(=O)NCCCN3CCCC3=O)C2=O)c1 | 12 | -111* | 19%[38.3 µM] | -2% | -1%
Nc1nc2c(s1)CCc1c-2cnn1-c1ccccc1 | 21 | 10 | 68%[38.3 µM] | 1µM* | ?
Cn1c(=O)n(C)c2cc(N3CCOCC3)c(NC(=O)c3ccc(C(C)(C)C)cc3)cc21 | -5 | · | · | · | ·
Cc1ccc(S(=O)(=O)NCC(=O)OCC(=O)c2ccc(Br)s2)cc1 | ? | 10 | 10µM* | -27% | -4%
O=C(CSc1nnc2scc(-c3ccc(Cl)cc3)n12)Nc1ccccc1F | 9 | · | · | · | ·
O=C(CSc1cccc[n+]1[O-])Nc1cc(S(=O)(=O)N2CCOCC2)ccc1Cl | · | -88* | -3% | · | -1%
N=C1C(c2nc3ccccc3c(=O)[nH]2)=C(O)CN1CCO | -1 | 26 | 7%[38.3 µM] | 8% | -3%
Cc1ccc(Oc2nc3c(c(=O)n(Cc4ccccc4F)c(=O)n3C)n2C)cc1 | -9 | -85* | 46%[38.3 µM] | 3% | 1%
CCCC1CC(C(=O)N[C@H](C(C)O)C2OC(SC)[C@@H](O)C(O)C2O)N(C)C1 (stereo not given in full) | · | · | 8% | -2% | 3%
COc1ccc(-c2cc(C(F)(F)F)nc(SCC(=O)N3CCCCC3)n2)cc1OC | -5 | · | · | · | ·
C/C=C/c1c(F)c(F)c(Oc2ccc(C(=O)O)cc2)c(F)c1F | -2 | -84* | 29%[38.3 µM] | -6% | 5%
CC(=O)c1c(C)[nH]c(C(=O)OCC(=O)Nc2ncc(Cl)c(C)c2Cl)c1C | -1 | -100* | -12%[38.3 µM] | -1% | -15%
COc1ccc(NC(=O)N2CCC(O)(c3cccnc3)CC2)c(OC)c1 | 1 | -82* | 11%[38.3 µM] | 3% | 5%
CCCCCCCCC(=O)NCc1cc(OC)c(O)cc1I | 4 | · | 11% | 1% | -2%
COc1ccc(CC(=O)Nc2cccc(-c3nnc(-c4ccccc4)o3)c2)cc1OC | 16 | 21 | 42%[38.3 µM] | -5% | -6%
SMILES | IMPase inh | PNC assembly inh | IMPase Li inh | ALOX15B inhib | 12-hLO inh
Cc1[nH]ccc(=O)c1OCc1ccccc1 | -1[1.84 µM] | -111* | 11%[38.3 µM] | 10%[11.4 µM] | 0%
Cc1cccc(OCCNc2nc3c(c(=O)n(C)c(=O)n3C)n2C)c1 | 2 | -97* | 8%[38.3 µM] | -4% | 0%
CCCCCn1ccc(=N)cc1 | 6 | -84* | 20%[38.3 µM] | -25% | -9%
CC1CCCC(C)N1C(=O)c1cc2ncc(CCCl)cn2n1 (stereo not given) | · | -84* | -2% | · | -6%
COc1ccc(S(=O)(=O)N2CCC(C(=O)Nc3ccccc3)CC2)cc1OC | -3 | · | · | · | ·
Cc1ccc(NC(=S)NC2CCN(Cc3ccccc3)CC2)cc1 | · | -119* | -3% | · | -2%
Cc1onc(-c2c(F)cccc2Cl)c1C(=O)Nc1ccc(OC(C)C)cc1 | 5 | · | · | · | ·
Cc1cccc(CNc2ncnc3ccc(-c4cccc(NS(C)(=O)=O)c4)cc23)c1 | · | · | 19% | 61% | -16%
CCN(CC)C(=O)CSc1nc2ncc(Br)cc2[nH]1 | 10 | ? | · | -8% | 0%
CCCCc1nnc(NC(=O)CSc2nc(=O)cc(N)n2-c2cccc(C)c2)s1 | 1 | -81* | 21%[38.3 µM] | -20% | 2%
CCc1cc(-c2n[nH]c(=S)n2C(C)c2ccccc2)cs1 (stereo not given) | 0 | 38 | 30%[38.3 µM] | -17% | 16µM*
Cc1ccc(CSc2nnc(-c3cccs3)n2C)cc1 | -3 | -100* | 5% | · | 4%
O=C(N/N=C/c1cccc(O)c1)c1ccc(COc2ccccc2Br)cc1 | · | -124* | 19% | · | -13%
CC1=NN(C(=O)c2ccc(Cn3cc(Br)c([N+](=O)[O-])n3)o2)C(O)(C(F)(F)F)C1 (stereo not given) | · | -114* | -9% | · | -6%
CCCCC(=O)O[C@]1(C(=O)CO)[C@H](C)C[C@H]2[C@@H]3CCC4=CC(=O)C=C[C@]4(C)[C@@]3(F)[C@@H](O)C[C@@]21C | · | · | -8% | -15%[0.0915 µM] | -4%[0.00818 µM]
COCCCn1c(SCc2nnc(-c3ccc(OC)c(OC)c3)o2)nc2ccccc2c1=O | -2 | -100* | 15% | · | 3%
CSc1nc2sc3c(c2c(=O)n1C)CCC(C)C3 (stereo not given) | -2 | 13 | 6%[38.3 µM] | -23% | -4%
CO[C@]12C(COC(N)=O)C3=C(C(=O)C(C)=C(N)C3=O)N1CC1NC12 (stereo not given in full) | · | · | 50% | -1% | 0%
Cc1ccc(OCC(=O)NC(=S)Nc2ccc3c4c(cccc24)CC3)cc1 | · | -12 | 11µM* | · | -4%
CN(C)S(=O)(=O)N(CC(=O)NCCSCc1c(F)cccc1Cl)c1ccccc1 | -1 | · | · | · | ·
C[C@H]1OC(=O)CC[C@@H]2[C@]1(C)CCC1[C@@]2(C)CC[C@@]2(C)C3CC(C)(C)CC[C@]3(CO)CC[C@]12C (stereo not given in full) | · | · | -4% | · | ·
Cc1onc(-c2c(F)cccc2Cl)c1C(=O)Nc1ccc(S(=O)(=O)Nc2ncccn2)cc1 | 1 | -123* | 1%[38.3 µM] | -2% | 0%
CC(=O)NC1C(=O)N=C(SCC(=O)NCc2ccccc2)NC1=O (stereo not given) | -5 | -100* | 6% | · | 3%
Nc1nonc1C(=O)NCCNC(=O)c1ccccc1F | -1 | 30 | -1% | · | 2%
Cc1ccc(N2CCN(C(=O)c3ccccc3)CC2)c(C)c1 | 2 | 13 | 23%[38.3 µM] | -3% | -4%
O=C(c1cc(F)c(F)cc1Cl)N1CCOCC1 | -4 | 19 | -16%[38.3 µM] | 6% | 2%
CON(c1nc(N(C)C)nc(N(C)C)n1)S(=O)(=O)c1ccccc1Cl | 2 | -100* | 3%[38.3 µM] | -3% | 1%
COc1ccc(N(Cc2cc3ccc(C)cc3[nH]c2=O)C(=O)c2ccco2)cc1 | 5 | -84* | 5%[38.3 µM] | -19% | -1%
